A selection: hits, their analogues and other compounds. The true share with any hit is near 5.5%.
Integrin act MD: integrin-mediated muscular dystrophy alleviation activation. AID 624291. alpha7betagal myoblasts, beta-gal FDG fluorescence, 48 h. Potency, µM (highest dose often 38.3 µM), for inactives: at the highest dose activation, hits mostly activators. actives 0.064% (n = 350,000);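 also: 100% = response of the positive control SU9516; nearly all actives have a fitted effect of over 60% in size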
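alpha7betagal+/- myoblasts (passage 13, 250/well) treated 48 h at 37C with compounds at 1:260 dilution of DMSO stock. Lysed, then beta-galactosidase activity read as FDG fluorescence (ex 480/em 540) after 30 min, with pre-read for autofluorescence.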
BCR signal inh: inhibitors of chronic active B-cell receptor signaling. ABC-DLBCL IkBa-CBG/CBR reporter, luminescence ratio, 4 h. Potency, µM (titrated, usually from 46.1 µM), for the others: at the highest dose activity change, negative = inhibition, usual class: inhibitors. actives 0.05% (n = 340,000). AID 493014; active = well fitted inhibition curve with a large enough effect in the signal ratio, with a control signal flat, not every such curve was filed as active; inconclusive = small, poorly fitted or top-dose-only effect, or effect the other way, or a change in a side signal; the % refers to the signal ratio;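 also: plate controls were basal doxycycline-induced cells for no effect and cells given 10 µM MG132 for full effect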
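Cell line TMD8 (human ABC DLBCL), stably expressing tet-inducible CBG68-IkBa fusion and CBR; IMDM/0.5% FBS; cpd up to 46 uM; dox induction, 4 h, 37C/5% CO2; dual luminescence; green/red ratio; MG132 control.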
Mito fusion yeast: mitochondrial division inhibition or fusion activation. S. cerevisiae fusion-defective mutant growth rescue, CellTiterGlo 48 h. Potency, µM (top dose mostly 46.1 µM), for the others: at the top dose growth rescue (activation), most hits filed as activators. actives 0.23% (n = 320,000). AID 485298; also: % of control where 0% means no effect; nearly all actives have a fitted effect of over 45% in size
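Compounds are tested for their ability to restore growth of mitochondrial fusion-defective yeast strains at non-permissive 37C in YPEG medium over 48 hours. Viability is quantified by luciferase luminescence.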
uPA generation: cell surface uPA generation inhibition; cell surface uPA generation assay, qHTS; Potency, µM (highest dose often 38.3 µM), without a hit: at the top dose activity change, negative = inhibition, actives largely listed as inhibitors; actives 0.31% (n = 330,000); active = well fitted inhibition curve with a large enough effect; inconclusive = small, poorly fitted or top-dose-only effect; inactive = no such curve, though single readings can be large or run the other way; tested in mouse RAW 264.7 cells; also: % is scaled to controls: 0 for no effect and ±100 for the full control effect; nearly all actives have a fitted effect of over 55% in size
RORg inh: inhibitors of mouse ROR gamma transcriptional activity | P51450 | Drosophila S2 Gal4-RORgamma UAS-luciferase reporter, 20 h | Potency, µM (titrated, usually from 53.6 µM), for inactives: at the top dose activity change, negative = inhibition, hits mostly inhibitors | actives 5.4% (n = 310,000) | AID 2551; also: % is scaled to controls: 0 for no effect and ±100 for the full control effect; nearly all actives have a fitted effect of over 60% in size
Target sequence (P51450 whole entry, looked up, the tested form may be a part): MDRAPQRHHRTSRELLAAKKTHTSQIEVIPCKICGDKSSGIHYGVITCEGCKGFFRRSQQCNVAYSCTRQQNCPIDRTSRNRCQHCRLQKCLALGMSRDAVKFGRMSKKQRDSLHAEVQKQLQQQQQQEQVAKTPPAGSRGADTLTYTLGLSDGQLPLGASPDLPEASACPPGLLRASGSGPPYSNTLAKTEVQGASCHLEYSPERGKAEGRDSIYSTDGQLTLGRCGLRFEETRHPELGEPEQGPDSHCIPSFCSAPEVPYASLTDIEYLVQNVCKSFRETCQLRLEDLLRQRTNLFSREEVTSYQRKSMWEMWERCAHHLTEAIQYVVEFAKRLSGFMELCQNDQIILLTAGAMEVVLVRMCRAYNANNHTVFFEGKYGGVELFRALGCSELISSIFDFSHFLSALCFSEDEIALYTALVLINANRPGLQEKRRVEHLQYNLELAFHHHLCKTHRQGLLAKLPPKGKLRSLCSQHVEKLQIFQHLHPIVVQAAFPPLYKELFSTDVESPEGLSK
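Luciferase reporter read in Schneider cells carrying Gal4-RORγ (mouse) and UAS-Photinus luciferase; cells given compound 1 h before 700 uM copper sulfate induction, then incubated 20 h at ambient temperature.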
Gal4-VP16 FLuc: Gal4-VP16 reporter inhibition counter-screen | Drosophila S2 Gal4-VP16 UAS-luciferase, luminescence, 20 h | AID 2546 | actives 3.5% (n = 310,000) | Potency, µM (titrated, usually from 53.6 µM), for inactives: top-dose activity, negative = inhibition, actives largely listed as inhibitors;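 also: Gal4-VP16 expression switched on by copper sulfate through the metallothionein promoter; % is scaled to controls: 0 for no effect and ±100 for the full control effect; nearly all actives have a fitted effect of over 50% in size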
* = called active by the depositor; ? = inconclusive; / = no result given; [ ] = dose if it differs, or a comment. Unless noted, calls follow the shape of the dose curve; as a rule, active = well fitted curve in the direction sought with a large enough effect; inconclusive = small, poorly fitted or top-dose-only effect, or another doubt; inactive = no such curve, though single readings can be large; an effect the other way counts as inactive or inconclusive. Potency is read from the fitted curve at half-maximal effect.

SMILES | Integrin act MD | BCR signal inh | Mito fusion yeast | uPA generation | RORg inh | Gal4-VP16 FLuc
CC(C)C(=O)OC/C(O)=C(\C#N)c1nc2ccccc2[nH]1 | 27% | ? | 2% | 3% | 6.3µM* | 10µM*
O=C(Cc1cccs1)NCc1ccc(Cl)cc1Cl | 13% | 0% | 1% | -2% | 32% | -8%
CCCCOc1ccc(C(=O)NCC(=O)NCCCn2nc(C)cc2C)cc1 | -59% | ? | -5% | 15% | / | /
O=C(NCCC1=CCCCC1)c1ccc(Br)o1 | 7% | ? | 9% | 3% | 0% | 14%
CC12CCC(C[N+](C)(CCC[N+](C)(C)C)C1)C2(C)C (stereo unspecified) | / | / | / | / | 2% | 5%
Cc1ccc(C)c(NC(=S)Nc2ncccc2C)c1 | -19% | ? | 18% | 10% | 3.5µM* | ?
CCC(=O)N(C1=C(NC(C)C)C(=O)c2ccccc2C1=O)C(C)C | ? | ? | -17% | 9% | 10µM* | ?
COc1ccc(-c2cnc(N)n2C)cc1 | 3% | ? | -3% | 1% | -28% | 0%
COC(=O)c1cnn(-c2ccc(C(=O)Nc3ccc(C(C)=O)cc3)cc2)c1N | / | -6% | 4% | / | / | /
CCCCNC(=O)CSc1nnc(Cc2ccc(Cl)c(Cl)c2)c(=O)[nH]1 | 1.4µM* | 2% | 2% | -2% | 2% | 6%
CCCNC(=S)Nc1ccc(Nc2ccccc2)cc1 | -6% | -1% | -12% | -4% | 5µM* | 16µM*
C/C(=N\NC(=O)c1ccco1)c1ccc(C(=O)O)s1 | 2% | ? | -2% | -9% | 31% | 23%
Cn1c(CSCc2ccc(Cl)cc2Cl)n[nH]c1=S | 33% | -20% | -10% | / | 0.79µM* | 6.3µM*
C/C(=N/NC(=O)c1ccncc1)C1=C(O)CC(C)(C)CC1=O | -35% | -2% | 1% | -8% | -27% | 3%
CCNC(=S)NCc1ccc(Cl)cc1 | 15% | / | / | -1% | / | /
Cc1ccc(N=Nc2ccc(O)c(/C=N\NC(=O)c3ccc(N)cc3)c2)cc1C | -4% | ? | 2% | / | 3.2µM* | 2.2µM*
C=CCC1(CC=C)CCCN1C(=O)c1cc(COc2ccc(C)nc2)on1 | -16% | 4% | 33% | ? | ? | 8.9µM*
COc1ccc(CCNC(=O)c2cc3c(=O)n4cccc(C)c4nc3n(Cc3ccco3)c2=N)cc1OC | -4% | ? | -6% | -1% | 1.6µM* | 1.1µM*
CC(C)(C)C(=O)Nc1ccc(-c2cn3ccsc3n2)cc1 | 20% | 8% | -3% | -18% | 4.5µM* | 4.5µM*
Cc1ccc(/C=C/S(=O)(=O)NCC(=O)OCC(=O)N2CC(=O)Nc3ccccc32)cc1 | 12% | -4% | 0% | 2% | -3% | -1%
CC(OC(=O)c1ccc2ncsc2c1)C(=O)NC1CCCCC1C (stereo unspecified) | 16% | -18% | 2% | 0% | / | /
N#Cc1ccc(COc2cccc3cccnc23)cc1 | -10% | 3% | 8% | -1% | 10µM* | -2%
CC(C)c1ccc(N2C(=O)CC(Sc3nc4ccccc4o3)C2=O)cc1 (stereo unspecified) | 0% | -28% | -24% | -10% | 5µM* | 4µM*
Cc1ccccc1/C=N/Nc1ccnc2cc(Cl)ccc12 | -57% | -1% | -22% | -11% | ? | ?
O=C(NC(=S)NCCC1=CCCCC1)c1ccc(Br)o1 | 7.1µM* | ? | 0% | 2% | 4.5µM* | ?
SMILES | Integrin act MD | BCR signal inh | Mito fusion yeast | uPA generation | RORg inh | Gal4-VP16 FLuc
COc1ccc(C(=O)c2ccc(OC)c(N)c2)cc1N | 11% | ? | 8% | -2% | 1.4µM* | -9%
Cc1[nH]c(C)c(Cl)c(=O)c1Cl | / | / | / | / | 4% | -5%
CCCCn1c(CNC(=O)C(C)(C)C)nc2ccccc21 | -3% | -5% | -1% | 4% | 13µM* | ?
S=C(Nc1ccc(Nc2ccccc2)cc1)Nc1ccccn1 | -25% | ? | 3% | -1% | 0.71µM* | 2.5µM*
CC1CCN(C(=S)NC(=O)c2ccco2)CC1 | ? | ? | -14% | 2% | 4µM* | 6.3µM*
Cc1cc(=O)nc2c3ccccc3n(CC(=O)NCCC3=CCCCC3)n12 | ? | -2% | -1% | -2% | 2% | 0%
Cc1ccc(C)c(NC(=S)NC(NC(=O)OCc2ccccc2)C(Cl)(Cl)Cl)c1 (stereo unspecified) | -3% | 12% | 9% | 13% | 14µM* | ?
Nc1nc(CN2CCN(c3ccccc3)CC2)nc(Nc2ccc(Cl)cc2)n1 | -5% | -20% | 3% | -7% | ? | -5%
Cc1ccccc1NC(=O)c1onc2c1CCCC2 | 6% | ? | 2% | -6% | -33% | -4%
Cc1cc(C(=O)N/N=C/c2ccc([N+](=O)[O-])s2)n[nH]1 | -54% | ? | 19% | -19% | -40% | ?
Cc1ccc(S(=O)(=O)N2CCCCC2)cc1NC(=O)c1ccco1 | -8% | / | / | / | / | /
C=CCN(CC=C)C(=S)Nc1ccc2nsnc2c1 | -14% | ? | 4% | 2% | 3.5µM* | 6.3µM*
S=c1nc2ccccc2c2nc(-c3ccccc3)[nH]n12 | 28% | ? | ? | -3% | 0.089µM* | 0.35µM*
NC(=O)C(c1ccc(Cl)cc1)c1ccc(Sc2ccc(Cl)cc2)nn1 (stereo unspecified) | -15% | ? | 1% | -3% | ? | 14µM*
Nn1c(SCC(=O)Nc2nc3ccccc3s2)nncc1=O | -10% | -1% | -1% | -3% | 32µM* | -2%
Cc1ccc2oc(C(=O)Nc3nnc(CC(C)C)s3)c(C)c2c1 | 39% | 0% | -4% | -2% | 7.1µM* | 2%
O=C(Nc1cccc(S(=O)(=O)N2CCCCCC2)c1)c1ccc(Cl)nc1 | -4% | ? | / | -10% | / | /
CC1(c2ccc(Cl)cc2)NC(=S)N2C1NC(=S)N2c1ccccc1 (stereo unspecified) | 0% | ? | 3% | 3% | -19% | -1%
COc1cc(OC)c(-c2nc(-c3ccncc3)no2)cc1OC | -15% | -1% | 1% | 24% | 35% | -5%
COc1ccc(/C=[N+](\[O-])C2N(c3ccccc3)C(=S)SC2(C)C)cc1OC (stereo unspecified) | 0% | ? | 5% | -3% | -5% | -5%
Cc1nc2ccccc2c(=O)n1CCc1ccccc1 | 0% | 11% | 10% | -7% | 30% | 0%
